Source: ChEMBL document CHEMBL3988442, “University of Dundee, Small-Polar-MMV Screening Library” (2021)
For some of these results: Measured potencies and affinities stand elsewhere.

What was measured:
Parameters in all cases: scale not given: direction of the effect not stated beside the values
[1] = target: Protein translocase subunit SecA (Escherichia coli (strain K12)) (UniProt P10408); experiment: Assay to Identify E. coli SecA ATPase Inhibitors; type: functional; details: 30 µM
[2] = target: T1, Ubiquitin-activating enzyme e1, putative (Leishmania donovani (strain BPK282A1)) (UniProt E9BSI1); experiment: Leishmania donovani Ubiquitin Activating Enzyme (LdE1); type: functional; details: 30 µM
T1 sequence (whole entry): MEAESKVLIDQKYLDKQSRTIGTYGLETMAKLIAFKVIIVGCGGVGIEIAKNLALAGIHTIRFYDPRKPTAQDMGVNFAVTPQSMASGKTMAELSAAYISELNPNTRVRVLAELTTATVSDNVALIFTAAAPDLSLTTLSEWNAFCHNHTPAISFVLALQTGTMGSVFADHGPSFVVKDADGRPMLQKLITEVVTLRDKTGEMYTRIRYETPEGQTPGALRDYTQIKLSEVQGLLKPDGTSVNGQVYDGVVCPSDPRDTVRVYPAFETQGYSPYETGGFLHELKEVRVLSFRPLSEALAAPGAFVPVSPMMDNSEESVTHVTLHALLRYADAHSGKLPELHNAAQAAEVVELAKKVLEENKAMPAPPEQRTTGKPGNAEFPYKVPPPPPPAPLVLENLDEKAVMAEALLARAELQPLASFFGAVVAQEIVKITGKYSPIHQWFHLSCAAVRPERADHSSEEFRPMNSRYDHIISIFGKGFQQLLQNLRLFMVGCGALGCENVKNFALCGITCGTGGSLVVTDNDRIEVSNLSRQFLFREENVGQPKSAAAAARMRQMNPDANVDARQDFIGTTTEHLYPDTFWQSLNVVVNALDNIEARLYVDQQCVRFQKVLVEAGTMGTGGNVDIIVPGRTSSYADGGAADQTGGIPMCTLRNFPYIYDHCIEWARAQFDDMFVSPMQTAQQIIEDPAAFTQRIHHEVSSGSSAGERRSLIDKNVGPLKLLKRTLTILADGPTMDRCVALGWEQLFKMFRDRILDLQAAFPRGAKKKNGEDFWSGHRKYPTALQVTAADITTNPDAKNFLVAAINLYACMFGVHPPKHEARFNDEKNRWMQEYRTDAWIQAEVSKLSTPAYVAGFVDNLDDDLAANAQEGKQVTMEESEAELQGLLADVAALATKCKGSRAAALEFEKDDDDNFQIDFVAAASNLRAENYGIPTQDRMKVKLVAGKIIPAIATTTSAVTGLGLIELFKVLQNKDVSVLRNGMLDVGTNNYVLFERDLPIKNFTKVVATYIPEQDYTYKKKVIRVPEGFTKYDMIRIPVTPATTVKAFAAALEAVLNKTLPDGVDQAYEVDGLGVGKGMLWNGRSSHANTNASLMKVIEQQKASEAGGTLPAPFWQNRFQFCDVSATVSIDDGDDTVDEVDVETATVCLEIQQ

[3] = target: AMP-activated protein kinase, AMPK (Homo sapiens) (UniProt P54646+O43741+P54619+Q9UGJ0+Q9Y478+Q13131+Q9UGI9); experiment: AMP-dependent Kinase enzyme assay. An in vitro enzyme assay that detects ADP turnover that is directly proportional to AMPK activity. This uses naive AMPK that is activated during the assay with MK-8722; type: functional; details: 30 µM
[4] = target: Sialic acid-binding Ig-like lectin 9 (Homo sapiens) (UniProt Q9Y336); experiment: Hs-Siglec9 ALPHAscreen SOP 20170721; details: 10 µM
Trypanosoma cruzi = experiment: Trypanosoma cruzi phosphomannomutase and mannose-1-phosphate guanylyltransferase assay; type: functional; details: 10 µM
[5] = target: T2, Arginase-2, mitochondrial (Homo sapiens) (UniProt P78540); experiment: in vitro enzyme assay to detect the production of urea directly proportional to the activity of Arginase II; type: functional; details: 33.3 µM; also: in the data most compounds retested in dose-response had high values
T2 sequence (whole entry): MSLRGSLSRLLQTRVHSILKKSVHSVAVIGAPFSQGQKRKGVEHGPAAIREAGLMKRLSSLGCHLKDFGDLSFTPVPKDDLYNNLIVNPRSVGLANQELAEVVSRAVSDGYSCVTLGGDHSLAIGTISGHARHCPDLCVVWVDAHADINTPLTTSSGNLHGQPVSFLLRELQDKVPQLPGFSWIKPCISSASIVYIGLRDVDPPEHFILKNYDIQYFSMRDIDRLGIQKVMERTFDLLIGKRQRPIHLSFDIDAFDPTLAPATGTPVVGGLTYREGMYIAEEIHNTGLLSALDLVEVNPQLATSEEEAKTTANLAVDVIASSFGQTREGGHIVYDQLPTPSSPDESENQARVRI

[6] = target: T3, Proteasome subunit beta (Trypanosoma cruzi) (UniProt O96673); experiment: Trypanosoma cruzi proteasome chymotrypsin-like activity (TcProtChymo) assay.; also: in the data most compounds retested in dose-response had high values; type: functional; details: 9.37 µM
T3 sequence (whole entry): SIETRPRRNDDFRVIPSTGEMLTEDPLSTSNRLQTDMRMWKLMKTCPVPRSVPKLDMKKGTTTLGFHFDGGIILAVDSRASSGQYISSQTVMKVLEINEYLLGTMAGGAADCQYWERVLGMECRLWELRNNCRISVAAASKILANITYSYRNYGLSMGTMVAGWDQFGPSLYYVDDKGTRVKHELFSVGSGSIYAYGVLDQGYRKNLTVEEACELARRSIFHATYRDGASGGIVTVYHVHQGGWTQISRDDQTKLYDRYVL

Homo sapiens = organism: Homo sapiens; experiment: To identify inhibition of the IFN signalling (Jak-Stat) pathway via expression of an eGFP reporter gene under the control of an IFN-stimulated response element (ISRE) containing MxA promoter.; type: functional; details: 30 µM
[7] = target: T4, Tyrosyl-tRNA synthetase, putative (Trypanosoma cruzi (strain CL Brener)) (UniProt Q4DSP6); experiment: Trypanosoma cruzi tyrosyl tRNA synthetase (TcYRS) _High Tyrosine SOP; type: functional; details: 30 µM; also: in the data most compounds retested in dose-response had high values
T4 sequence (whole entry): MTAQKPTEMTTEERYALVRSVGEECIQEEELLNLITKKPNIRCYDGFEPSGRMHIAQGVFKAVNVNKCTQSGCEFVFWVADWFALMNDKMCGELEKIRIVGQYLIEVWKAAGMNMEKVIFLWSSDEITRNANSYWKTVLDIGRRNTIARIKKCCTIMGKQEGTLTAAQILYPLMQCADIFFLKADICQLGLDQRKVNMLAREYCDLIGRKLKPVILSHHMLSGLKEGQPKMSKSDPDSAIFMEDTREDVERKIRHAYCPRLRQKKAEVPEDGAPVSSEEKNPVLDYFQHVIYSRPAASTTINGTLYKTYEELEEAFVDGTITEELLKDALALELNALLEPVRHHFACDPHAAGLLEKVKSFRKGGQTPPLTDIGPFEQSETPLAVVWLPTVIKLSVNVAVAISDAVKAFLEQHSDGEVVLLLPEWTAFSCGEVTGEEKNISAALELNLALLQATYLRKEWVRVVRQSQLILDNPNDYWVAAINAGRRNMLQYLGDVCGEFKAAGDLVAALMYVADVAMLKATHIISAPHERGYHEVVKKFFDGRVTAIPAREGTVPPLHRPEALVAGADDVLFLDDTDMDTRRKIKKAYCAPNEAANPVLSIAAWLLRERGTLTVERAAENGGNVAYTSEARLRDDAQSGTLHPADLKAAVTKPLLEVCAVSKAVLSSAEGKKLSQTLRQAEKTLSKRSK

[8] = target: T4, Tyrosyl-tRNA synthetase, putative (Trypanosoma cruzi (strain CL Brener)); experiment: Trypanosoma cruzi tyrosyl tRNA synthetase (TcYRS) SOP; type: functional; details: 30 µM
[9] = target: Chromo domain-containing protein 1 (Saccharomyces cerevisiae (strain ATCC 204508 / S288c) (Baker's yeast)) (UniProt P32657); experiment: ScCHD-1 Enzyme Inhibition Assay; type: functional; details: 30 µM; also: in the data most compounds retested in dose-response had high values
Chain of Chromo domain-containing protein 1 (Saccharomyces cerevisiae (strain ATCC 204508 / S288c) (Baker's yeast)) (P32657 whole entry, the tested form may be a part): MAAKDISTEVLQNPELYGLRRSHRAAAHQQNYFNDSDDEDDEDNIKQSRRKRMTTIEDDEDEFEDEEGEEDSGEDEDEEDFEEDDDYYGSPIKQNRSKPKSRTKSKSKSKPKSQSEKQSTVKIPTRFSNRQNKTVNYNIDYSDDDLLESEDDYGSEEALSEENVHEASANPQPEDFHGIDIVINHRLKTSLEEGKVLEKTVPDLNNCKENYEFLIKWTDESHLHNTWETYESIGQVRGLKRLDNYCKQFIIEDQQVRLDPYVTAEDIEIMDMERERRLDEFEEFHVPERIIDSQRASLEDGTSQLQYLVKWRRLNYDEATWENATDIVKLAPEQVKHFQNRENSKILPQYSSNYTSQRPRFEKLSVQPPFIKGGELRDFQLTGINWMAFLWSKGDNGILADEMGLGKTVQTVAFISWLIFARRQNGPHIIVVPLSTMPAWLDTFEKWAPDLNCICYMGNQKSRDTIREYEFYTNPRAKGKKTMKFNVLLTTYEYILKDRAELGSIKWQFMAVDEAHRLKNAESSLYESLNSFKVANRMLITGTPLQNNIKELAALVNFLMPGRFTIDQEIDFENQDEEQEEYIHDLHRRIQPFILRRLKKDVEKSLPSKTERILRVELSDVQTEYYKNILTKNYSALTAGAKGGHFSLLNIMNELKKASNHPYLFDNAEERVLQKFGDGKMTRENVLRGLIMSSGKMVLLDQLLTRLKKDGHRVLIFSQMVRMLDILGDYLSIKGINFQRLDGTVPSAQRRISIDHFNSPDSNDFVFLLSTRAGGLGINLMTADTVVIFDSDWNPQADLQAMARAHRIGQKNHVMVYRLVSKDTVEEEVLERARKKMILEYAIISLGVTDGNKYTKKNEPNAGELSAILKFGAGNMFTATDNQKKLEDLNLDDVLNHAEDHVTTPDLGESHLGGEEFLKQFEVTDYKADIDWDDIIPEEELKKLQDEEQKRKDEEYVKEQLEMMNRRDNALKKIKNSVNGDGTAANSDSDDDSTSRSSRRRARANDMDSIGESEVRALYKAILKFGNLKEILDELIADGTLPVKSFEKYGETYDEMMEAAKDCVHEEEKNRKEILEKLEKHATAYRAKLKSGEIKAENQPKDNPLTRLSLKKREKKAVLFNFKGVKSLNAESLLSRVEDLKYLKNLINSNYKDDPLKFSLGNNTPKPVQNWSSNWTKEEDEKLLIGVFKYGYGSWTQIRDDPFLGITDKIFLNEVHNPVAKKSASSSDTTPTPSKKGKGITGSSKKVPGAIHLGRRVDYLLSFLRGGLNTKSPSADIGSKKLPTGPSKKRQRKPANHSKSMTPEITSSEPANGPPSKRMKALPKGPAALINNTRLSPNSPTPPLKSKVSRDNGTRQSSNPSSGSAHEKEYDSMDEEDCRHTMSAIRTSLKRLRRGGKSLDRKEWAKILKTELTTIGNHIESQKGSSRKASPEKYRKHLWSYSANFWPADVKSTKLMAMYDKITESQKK

Chain of Protein translocase subunit SecA (Escherichia coli (strain K12)) (P10408 whole entry): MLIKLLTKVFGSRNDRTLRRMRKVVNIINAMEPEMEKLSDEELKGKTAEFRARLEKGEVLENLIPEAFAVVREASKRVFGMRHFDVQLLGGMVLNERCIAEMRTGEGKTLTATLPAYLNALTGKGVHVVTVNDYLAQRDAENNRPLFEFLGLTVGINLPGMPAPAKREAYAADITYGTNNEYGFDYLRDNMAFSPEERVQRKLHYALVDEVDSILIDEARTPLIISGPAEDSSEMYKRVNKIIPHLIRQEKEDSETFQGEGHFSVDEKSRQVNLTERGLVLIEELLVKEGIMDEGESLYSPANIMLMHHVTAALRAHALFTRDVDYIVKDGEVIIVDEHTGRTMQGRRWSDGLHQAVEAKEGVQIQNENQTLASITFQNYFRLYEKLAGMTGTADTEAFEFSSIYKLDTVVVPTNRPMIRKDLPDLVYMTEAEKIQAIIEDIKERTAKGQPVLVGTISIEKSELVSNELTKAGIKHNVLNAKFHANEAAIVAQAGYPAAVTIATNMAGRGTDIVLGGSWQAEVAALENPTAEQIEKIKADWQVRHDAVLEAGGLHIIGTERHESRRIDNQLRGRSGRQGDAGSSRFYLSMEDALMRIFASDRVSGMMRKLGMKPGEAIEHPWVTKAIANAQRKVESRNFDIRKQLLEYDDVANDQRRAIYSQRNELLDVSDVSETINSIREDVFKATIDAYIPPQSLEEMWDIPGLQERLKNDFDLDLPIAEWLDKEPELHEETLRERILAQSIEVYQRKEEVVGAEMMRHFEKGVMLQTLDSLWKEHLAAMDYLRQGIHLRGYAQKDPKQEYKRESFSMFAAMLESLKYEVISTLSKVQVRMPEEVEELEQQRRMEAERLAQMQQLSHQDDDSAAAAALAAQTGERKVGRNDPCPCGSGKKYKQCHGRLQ
Chain of Sialic acid-binding Ig-like lectin 9 (Homo sapiens) (Q9Y336 whole entry): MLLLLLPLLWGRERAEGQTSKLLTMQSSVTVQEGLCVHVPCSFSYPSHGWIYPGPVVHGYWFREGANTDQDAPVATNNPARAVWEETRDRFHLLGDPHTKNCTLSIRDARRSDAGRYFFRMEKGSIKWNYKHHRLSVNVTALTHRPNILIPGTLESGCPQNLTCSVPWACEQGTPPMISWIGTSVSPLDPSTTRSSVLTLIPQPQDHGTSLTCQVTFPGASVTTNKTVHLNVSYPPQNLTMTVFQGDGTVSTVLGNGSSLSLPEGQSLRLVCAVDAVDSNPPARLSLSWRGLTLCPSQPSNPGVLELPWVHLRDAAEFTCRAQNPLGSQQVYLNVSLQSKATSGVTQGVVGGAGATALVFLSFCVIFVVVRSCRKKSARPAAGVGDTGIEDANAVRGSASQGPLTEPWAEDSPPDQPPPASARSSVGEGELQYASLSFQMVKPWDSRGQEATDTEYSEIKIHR

| Structure (SMILES) | Percent Effect [1] | Percent Effect [2] | Percent Effect [3] | Percent Effect [4] | Percent Effect (Trypanosoma cruzi) | Percent Effect [5] | Percent Effect [6] | Percent Effect (Homo sapiens) | Percent Effect [7] | Percent Effect [8] | Percent Effect [9] |
| --- | --- | --- | --- | --- | --- | --- | --- | --- | --- | --- | --- |
| CN(CCOc1cccc(CN)c1)C1CCOCC1 | 1.04% | 2.7% | -5.71% | -2.08% | 1.54% | -5.24% | 7.41% | -5.29% | 1.59% | 9.76% | 13.5% |
| COCc1nc(C(=O)N2CCCCC2Cn2cc(C)cn2)cs1 (stereo unspecified) | -5.14% | -2.6% | 6.14% | -7.79% | -5.19% | -1.47% | 5.42% | 6.8% | -1.91% | -4.71% | -21.5% |
| Cc1nc(CN(C)C2CCN(Cc3ccno3)C2)no1 (stereo unspecified) | -3.58% | 18.2% | -53.5% | -23.7% | 5.19% | -7.79% | 29.4% | 4.64% | 3.81% | 18.8% | 3.1% |
| CC(C)NC(=O)[C@@H]1C[C@H](N)CN1C(=O)c1cc2c([nH]c1=O)CCCC2 | -2.48% | 6.94% | -2.43% | -9.13% | -1.46% | 1.77% | 17.7% | 3.48% | 4.21% | 7.69% | -3.08% |
| CC(C(=O)N1CCC(Nc2cccnn2)CC1)n1ccnc1 (stereo unspecified) | -2.11% | 5.41% | -6.39% | 14.9% | 4.43% | -3.21% | 3.42% | 11.9% | 3.45% | 6.17% | -6.18% |
| CN(C)CCOCC1CN(CC2CCOCC2)Cc2nnn(C)c21 (stereo unspecified) | -5.87% | 10.8% | 1.42% | -2.51% | -5.96% | 1.24% | 8.67% | 17% | 5.38% | 11.1% | -4.9% |
| CNC(=O)CCCNCc1c(C(C)C)nn(C)c1N(C)C | -1.38% | 0% | -11.4% | -8.3% | -2.15% | 2.52% | 0.761% | -13.6% | -2.46% | -1.24% | 5.41% |
| COc1ccc(C(CNC(=O)Nc2cn[nH]c2)N2CCOCC2)cc1 (stereo unspecified) | -3.98% | 7.79% | 3.92% | 0.747% | 4.8% | 1.05% | 15% | -2.67% | 10.5% | 25.9% | -20.4% |
| CNC(=O)CC1CC2(CCN(Cc3nccs3)CC2)c2ccccc21 (stereo unspecified) | -3.09% | 16.2% | -8.78% | 1.43% | 3.52% | 3.75% | 11.8% | -4.56% | 7.92% | 8.54% | -7.65% |
| CC(OCC1CC1)C(=O)N1CCCN(Cc2nccn2C)CC1 (stereo unspecified) | 0.276% | 13.9% | -2.47% | -3.62% | -5.64% | 1.07% | 19.4% | 10.6% | 3.12% | 7.59% | -24.1% |
| Cc1cc(-c2cnc(NCc3cccnc3)nc2C(C)C)on1 | -6.62% | 2.67% | 40.6% | -1.45% | -3.74% | -2.1% | 3.79% | 56.7% | 1.06% | 1.28% | -1.52% |
